# High-throughput results from PubChem.
# Sampled rows, rich in hits. Any-hit rate of the full collection: about 11%.
# 3T3 cytotox: NIH 3T3 cell cytotoxicity. 4.3% of 94,000 active. Potency, µM (series often up to 96.7 µM), without a hit: at the top dose activity change, negative = cytotoxicity, most hits filed as inhibitors. NIH 3T3 viability, CellTiter-Glo ATP luminescence, 48-72 h; further: on the % scale 0 is the no-effect control and ±100 the full control effect; nearly all actives have a fitted effect of over 55% in size
#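 Cells were seeded at 400 per well, treated with pin-transferred compound, and kept 48 or 72 hr at 37 °C before CellTiter-Glo addition and luminescence imaging of cellular ATP.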
# HEK293 tox: HEK 293 cell cytotoxicity; HEK 293 viability, ATP luminescence (CellTiter-Glo), 48-72 h; Potency, µM (doses to about 115 µM), without a hit: at the highest dose activity change, negative = cytotoxicity, hits mostly inhibitors; 6.6% of 94,000 active; AID 1345083; further: on the % scale 0 is the no-effect control and ±100 the full control effect; nearly all actives have a fitted effect of over 60% in size
#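 Luminescence from cellular ATP, measured with CellTiter-Glo, indicates HEK 293 viability. Cells plated at 250 cells/well are treated with compound for 48 or 72 hr at 37 degree Celsius before reagent addition.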
# FLuc inh-1: blocks purified firefly luciferase enzyme activity; P08659; purified P. pyralis luciferase, luminescence, biochemical; Potency, µM (doses to about 115 µM), most hits filed as inhibitors; 2.5% of 76,000 active; further: on the % scale 0 is the no-effect control and ±100 the full control effect; nearly all actives have a fitted effect of over 65% in size
# Target sequence (P08659 whole entry, looked up): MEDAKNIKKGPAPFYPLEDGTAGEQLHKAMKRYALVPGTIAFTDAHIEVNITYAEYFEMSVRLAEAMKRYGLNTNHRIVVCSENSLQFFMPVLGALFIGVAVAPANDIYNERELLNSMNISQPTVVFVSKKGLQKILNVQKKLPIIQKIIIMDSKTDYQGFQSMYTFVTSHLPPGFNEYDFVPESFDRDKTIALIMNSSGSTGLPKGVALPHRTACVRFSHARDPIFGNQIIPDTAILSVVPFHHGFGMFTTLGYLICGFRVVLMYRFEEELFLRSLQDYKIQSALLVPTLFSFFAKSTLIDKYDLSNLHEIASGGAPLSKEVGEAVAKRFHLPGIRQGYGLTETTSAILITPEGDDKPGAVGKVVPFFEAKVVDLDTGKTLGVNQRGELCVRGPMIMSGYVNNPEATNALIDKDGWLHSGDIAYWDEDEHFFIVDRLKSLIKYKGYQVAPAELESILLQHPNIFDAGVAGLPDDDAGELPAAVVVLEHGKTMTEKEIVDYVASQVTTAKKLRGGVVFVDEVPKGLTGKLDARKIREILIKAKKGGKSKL
#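 Purified P. pyralis luciferase (10nM final) in 50mM Tris acetate pH 7.5, 10mM Mg acetate, 0.01% Tween-20, 0.05% BSA with 10uM D-luciferin and 10uM ATP. Compounds titrated qHTS. Luminescence imaged on CCD.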
# NPR1 antag: blocks ANP-stimulated signaling of human Npr1 receptor; P16066; HEK293 hNpr1 GloSensor cGMP, ANP-stimulated luminescence; Potency, µM (top dose mostly 46.3 µM), inactives show at the highest dose activity change, negative = inhibition, most hits filed as inhibitors; 1.6% of 76,000 active; AID 1347048; calls by dose curve; further: on the % scale 0 is the no-effect control and ±100 the full control effect; nearly all actives have a fitted effect of over 60% in size
#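 Compound pre-incubated 30 min at room temperature on GloSensor-loaded HEK293 cells stably carrying hNpr1 and the pGS-40F cGMP biosensor. Stimulation uses hNppA at 0.1 nM final; luminescence is taken at baseline and 20 min post-agonist.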
# FLuc SDR -ATP: binders stabilizing firefly luciferase, without ATP; shares compounds with FLuc inh-1; Purified FLuc-C-HiBiT, Nano-Glo HiBiT luminescence, no ATP; Potency, µM (titrated, usually from 32.7 µM), for the others: at the top dose activation (signal gain), usual class: activators; 7.8% of 1,300 active; AID 1963318; further: nearly all actives have a fitted effect of over 55% in size
# FLuc SDR ATP: binders stabilizing firefly luciferase, plus ATP; purified FLuc-C-HiBiT + ATP, HiBiT complementation luminescence; 8.7% of 1,300 active; shares compounds with FLuc inh-1; Potency, µM (highest dose often 32.7 µM), for inactives: at the top dose activation (gain of signal), usual class: activators;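 further: signal reports ligand binding via conformational change of the enzyme rather than luciferase catalysis; % of control where 0% means no effect; nearly all actives have a fitted effect of over 55% in size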
# FLuc inh-2: blocks firefly luciferase enzymatic activity; shares compounds with FLuc inh-1; purified FLuc-C-HiBiT enzyme, luciferin luminescence; Potency, µM (highest dose often 32.7 µM), for inactives: at the highest dose activity change, negative = inhibition, usual class: inhibitors; 42% of 1,300 active; AID 1963320; further: on the % scale 0 is the no-effect control and ±100 the full control effect; nearly all actives have a fitted effect of over 70% in size
# NPR1 antag cnf: confirmation of human Npr1 natriuretic peptide receptor antagonists. shares compounds with NPR1 antag. HEK293 hNpr1 cGMP GloSensor luminescence, ANP-stimulated. Potency, µM (top dose mostly 57.6 µM), inactives show top-dose activity change, negative = inhibition, actives largely listed as inhibitors. 76% of 1,400 active. AID 1347044; calls by dose curve; further: nearly all actives have a fitted effect of over 70% in size
# NPR2 antag: antagonizes human Npr2, subtype selectivity check. Potency, µM (top dose mostly 57.6 µM), for inactives: at the top dose activity change, negative = inhibition, hits mostly inhibitors. HEK293 hNpr2 GloSensor cGMP luminescence, CNP-stimulated. shares compounds with NPR1 antag. 67% of 1,400 active; calls by dose curve; further: nearly all actives have a fitted effect of over 70% in size
# FLuc counter: FLuc enzyme inhibition, Npr1 counter-screen; AID 1347047; purified FLuc enzyme, luminescence, Km substrate; Potency, µM (top dose mostly 57.6 µM), inactives show at the highest dose activity change, negative = inhibition, usual class: inhibitors; shares compounds with NPR1 antag; 0.7% of 1,400 active; further: 0% is about no effect
# GloSensor cGMP: reduces cGMP signal in GloSensor control cells. shares compounds with NPR1 antag. HEK293 GloSensor cGMP, SNP-stimulated, luminescence. Potency, µM (highest dose often 57.6 µM), without a hit: at the highest dose activity change, negative = inhibition, actives largely listed as inhibitors. 69% of 1,400 active; calls by dose curve; further: on the % scale 0 is the no-effect control and ±100 the full control effect; nearly all actives have a fitted effect of over 70% in size
# * hit, by the source's call; i = inactive; ? = inconclusive; nt = no result given; [ ] = remark or other dose. Unless noted, the call rests on the fitted dose curve; in most records, active means well fitted curve in the direction sought with a large enough effect; inconclusive means small, poorly fitted or top-dose-only effect, or another doubt; inactive means no such curve, though single readings can be large; an effect the other way counts as inactive or inconclusive. Potency means the concentration at half of the fitted maximal effect.
SMILES,3T3 cytotox,HEK293 tox,FLuc inh-1,NPR1 antag,NPR1 antag cnf,NPR2 antag,FLuc counter,GloSensor cGMP,others
Cn1ccc(NC(=O)c2ccc3c(c2)NC(C)(CCCCc2ccccc2)CO3)n1 (stereo unspecified),40µM*,45µM*,i,10µM*,14µM*,20µM*,1%[86.2 µM],13µM*,
COc1cc(C(=O)Nc2cc(C)c(O)c(-c3nc4ccccc4s3)c2)cc(OC)c1OC,nt,nt,nt,nt,nt,nt,nt,nt,FLuc SDR -ATP=15%;FLuc SDR ATP=10%;FLuc inh-2=-7%
CC(C)n1cnnc1CN(C)c1nc(N)nc2nc[nH]c12,1%,-7%,i,2%,nt,nt,nt,nt,FLuc SDR -ATP=15%;FLuc SDR ATP=8%;FLuc inh-2=-3%
CCOc1ccc(C(=O)Nc2cc(-c3nc4ccccc4s3)ccc2OC)cc1,nt,nt,nt,nt,nt,nt,nt,nt,FLuc SDR -ATP=17%;FLuc SDR ATP=9%;FLuc inh-2=-5%
O=C(Nc1nccs1)[C@@H]1C[C@@H](c2ccc(F)cc2)N(CCOc2ccccc2)C1,?,?,i,?,35µM*,?,4%[86.2 µM],?,
Cc1ccc(NC(=O)/C=C/c2ccccc2Cl)cc1Cl,nt,nt,nt,nt,nt,nt,nt,nt,FLuc SDR -ATP=13%;FLuc SDR ATP=11%;FLuc inh-2=?
CC(C)N1C(=O)CO[C@H]2CCN(Cc3ccccc3Cl)CC[C@@H]21,?,?,i,2.8µM*,7.9µM*,11µM*,3%[86.2 µM],6.3µM*,
c1ccc(-c2nnc([C@H]3CCN(C4CCOCC4)C3)o2)cc1,-8%[174 µM],-1%[172 µM],?,4%[70.6 µM],nt,nt,nt,nt,
OCC1CN(c2ccncn2)CC12CCN(Cc1cc(F)c(F)c(F)c1)CC2 (stereo unspecified),-38%,?,i,?,?,-28%,-1%,-28%,
CC(C)=CCn1c(-c2ccc(F)cc2)cn2cc(C(=O)N3CCCCC3)nc2c1=O,?,-32%,i,-7%,nt,nt,nt,nt,
O=C(c1ccc(Cl)cc1)N1CCN(c2cc(-c3ccc(Cl)cc3)[nH]n2)CC1,32µM*,40µM*,i,11µM*,22µM*,22µM*,4%,22µM*,
CC(=O)N1CCN(C(=O)C2CCCCN2Cc2ccc(-c3cccs3)cc2)CC1 (stereo unspecified),-19%,-30%,nt,nt,nt,nt,nt,nt,
CC1=C(C(=O)Nc2ccccc2)C(c2cccc(C)c2)N2C(CC(=O)NC3CC3)=CSC2=N1 (stereo unspecified),?,?,i,?,?,?,-2%,?,
COc1cccc(C(=O)Nc2ccc(-c3nc4ccc(C)cc4s3)cc2)c1OC,nt,nt,nt,nt,nt,nt,nt,nt,FLuc SDR -ATP=15%;FLuc SDR ATP=10%;FLuc inh-2=-4%
O=C1NCCN2CC3(CCN(C(=O)CCC4CCCC4)CC3)CC12 (stereo unspecified),0%,5%,nt,nt,nt,nt,nt,nt,
O=C(c1ccc2[nH]ccc2c1)N1CCC2(CC1)N=C(c1ccc(Br)cc1)NO2,?,?,i,11µM*,24µM*,14µM*,-10%,11µM*,
CCC1=C(C(=O)OC)C(c2ccccc2F)N2C(CC(=O)N3CCCC3)=CSC2=N1 (stereo unspecified),-26%,-17%,i,?,-29%,?,3%,?,
O=C1CCC2(CCN(c3nc4ccccc4s3)CC2)CN1Cc1cccnc1,-25%,?,i,13µM*,17µM*,19µM*,-5%,15µM*,
CCCN1C(=O)Cc2ccccc2C1C(=O)NCc1cc(OC)ccc1OC (stereo unspecified),-26%,?,i,-26%,?,?,3%,-11%,
O=C(COC(=O)c1cc(-c2cccs2)nc2ccccc12)c1ccc(Br)cc1,nt,nt,nt,nt,nt,nt,nt,nt,FLuc SDR -ATP=14%;FLuc SDR ATP=8%;FLuc inh-2=-18%
Cc1ccc(CNC(=O)N2CCC(Cc3ccc(C(=O)NC4CC4)cc3)CC2)cc1,?,?,i,?,?,?,0%,?,
COc1ccc(-c2ccc(CN3CC(C)(NC(C)=O)C3)s2)cn1,nt,nt,nt,nt,nt,nt,nt,nt,FLuc SDR -ATP=17%[49.3 µM];FLuc SDR ATP=12%[49.3 µM];FLuc inh-2=?
CC(C)c1ccc(CC(=O)N2CCCc3ncc(C(=O)Nc4ccccc4)cc32)cc1,28µM*,28µM*,i,3.5µM*,5.6µM*,6.3µM*,3%[86.2 µM],5µM*,
CC1=C[C@@H](CN(C)Cc2cccnc2)[C@H](C(C)C)C[C@H]1Cc1nnc(-c2ccc([N+](=O)[O-])cc2)o1,16µM*,22µM*,i,20µM*,15µM*,17µM*,1%,12µM*,
Cc1cc(Cl)ccc1-c1ccc(CNC2CN(C(=O)OC(C)(C)C)C2)cc1,?,?,nt,nt,22µM*,22µM*,-1%,19µM*,
COc1ccc(CC(=O)NC2CCCN(c3ccc4nnc(C)n4n3)C2)cc1 (stereo unspecified),-15%,5%,nt,nt,nt,nt,nt,nt,
CCCOc1ccccc1C(=O)Nc1ccc(-c2nc3ccc(C)cc3s2)cc1,nt,nt,nt,nt,nt,nt,nt,nt,FLuc SDR -ATP=?;FLuc SDR ATP=?;FLuc inh-2=6.2µM*
COc1cccc(-c2noc(CC3CCN(C(=O)c4ccc(F)c(F)c4)CC3)n2)c1,?,?,i,6.3µM*,4.8µM*,9.7µM*,0%,6.1µM*,
COc1ccccc1-c1[nH]nc2ncc(-c3ccnc(C)c3)nc12,?,?,i,-1%[70.6 µM],nt,nt,nt,nt,
O=C(NC1CCOCC1)c1ccc2c(c1)OCCN(c1cccc(OC(F)(F)F)c1)C2,?,32µM*,i,?,40µM*,?,4%[86.2 µM],44µM*,
